What all share (test): yeast three-hybrid, YBZ-1, SC-Leu-His + 0.5 mM 3-AT, 4 days
What all share (conditions): tags: N-Gal4 AD-HA kept; label: inside an RPR1-promoter hybrid RNA with tandem MS2 sites; ssRNA

The target in one assay is PUM1 PUF domain R1-SRE (Homo sapiens, UniProt Q14671 828-1176, Q867E). In outline: (§1)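 Pumilio-1 PUF domain libraries, randomized at the three base-contacting residues of each repeat, were co-expressed with matching RNA elements from a centromeric plasmid in strain YBZ-1, which carries a LexA–MS2 coat fusion and a HIS3 reporter. Transformants grew for four days on SC-Leu (input) or on SC-Leu-His + 0.5 mM 3-AT (selection), and the repeat regions were PCR-amplified and Illumina-sequenced. The interaction score is the log change in variant frequency from input to selection. That logarithm is base 2, with a pseudocount of 1 where a variant was absent.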

The target of the next assay is PUM1 PUF domain R1-KRS (Homo sapiens, UniProt Q14671 828-1176, S863K;Q867S). In outline: as §1
The target of another assay is PUM1 PUF domain R1-KCR (Homo sapiens, UniProt Q14671 828-1176, S863K;R864C;Q867R). The method in brief: as §1
In another assay the target is T1, PUM1 PUF domain R6-RWW (Homo sapiens, UniProt Q14671 828-1176, N1043R;Y1044W;Q1047W).
T1 sequence: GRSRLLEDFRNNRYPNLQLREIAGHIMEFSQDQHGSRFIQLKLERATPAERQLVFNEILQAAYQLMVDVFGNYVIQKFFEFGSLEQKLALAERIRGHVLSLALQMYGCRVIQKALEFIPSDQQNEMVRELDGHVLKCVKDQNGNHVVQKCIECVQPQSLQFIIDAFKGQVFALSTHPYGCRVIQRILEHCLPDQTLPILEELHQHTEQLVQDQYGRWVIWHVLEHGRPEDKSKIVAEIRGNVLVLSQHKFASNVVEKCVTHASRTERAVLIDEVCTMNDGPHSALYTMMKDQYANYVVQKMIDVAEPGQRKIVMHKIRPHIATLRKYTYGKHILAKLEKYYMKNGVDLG
In outline:
as §1

The next assay addresses PUM1 PUF domain R3-LYT (Homo sapiens, UniProt Q14671 828-1176, C935L;R936Y;Q939T). The method in brief: as §1
The next assay addresses PUM1 PUF domain R3-LWK (Homo sapiens, UniProt Q14671 828-1176, C935L;R936W;Q939K). The method in brief: as §1
The target in another assay is T2, PUM1 PUF domain R6-FYM (Homo sapiens, UniProt Q14671 828-1176, N1043F;Q1047M).
T2 sequence: T1 sequence with R216F, W217Y, W220M
The method in brief: as §1

A further assay deals with PUM1 PUF domain R3-MFG (Homo sapiens, UniProt Q14671 828-1176, C935M;R936F;Q939G). In outline: as §1
The next assay concerns the target PUM1 PUF domain R3-YRV (Homo sapiens, UniProt Q14671 828-1176, C935Y;Q939V). In outline:
as §1

In the next assay the target is PUM1 PUF domain R3-VRN (Homo sapiens, UniProt Q14671 828-1176, C935V;Q939N). The method in brief:
as §1

Another assay deals with PUM1 PUF domain R5-NGS (Homo sapiens, UniProt Q14671 828-1176, C1007N;R1008G;Q1011S). The method in brief: as §1
Another assay concerns the target PUM1 PUF domain R5-KAC (Homo sapiens, UniProt Q14671 828-1176, C1007K;R1008A;Q1011C). The method in brief: as §1
The target of another assay is PUM1 PUF domain R2-SWR (Homo sapiens, UniProt Q14671 828-1176, N899S;Y900W;Q903R). The method in brief: as §1
The target in the next assay is PUM1 PUF domain R8-QFP (Homo sapiens, UniProt Q14671 828-1176, N1122Q;Y1123F;Q1126P). The method in brief:
as §1

A further assay addresses PUM1 PUF domain R7-LTV (Homo sapiens, UniProt Q14671 828-1176, S1079L;N1080T;E1083V). In outline:
as §1

A further assay has as its target PUM1 PUF domain R3-LNA (Homo sapiens, UniProt Q14671 828-1176, C935L;R936N;Q939A). The method in brief: as §1
Another assay has as its target PUM1 PUF domain R3-FCR (Homo sapiens, UniProt Q14671 828-1176, C935F;R936C;Q939R). In outline: as §1
In the next assay the target is PUM1 PUF domain R5-RQD (Homo sapiens, UniProt Q14671 828-1176, C1007R;R1008Q;Q1011D). The method in brief: as §1
For the next assay, the target named is PUM1 PUF domain R3-KSS (Homo sapiens, UniProt Q14671 828-1176, C935K;R936S;Q939S). In outline:
as §1

A further assay addresses PUM1 PUF domain R1-RIM (Homo sapiens, UniProt Q14671 828-1176, S863R;R864I;Q867M). The method in brief: as §1

Binding signal data for eleven sequences are collected here from publication PMC8384837, “Expanding the binding specificity for RNA recognition by a PUF domain”.

Residue numbers refer to the chain shown, from its start.

Chain of PUM1 PUF domain R5-NGS (Q14671 828-1176 C1007N/R1008G/Q1011S): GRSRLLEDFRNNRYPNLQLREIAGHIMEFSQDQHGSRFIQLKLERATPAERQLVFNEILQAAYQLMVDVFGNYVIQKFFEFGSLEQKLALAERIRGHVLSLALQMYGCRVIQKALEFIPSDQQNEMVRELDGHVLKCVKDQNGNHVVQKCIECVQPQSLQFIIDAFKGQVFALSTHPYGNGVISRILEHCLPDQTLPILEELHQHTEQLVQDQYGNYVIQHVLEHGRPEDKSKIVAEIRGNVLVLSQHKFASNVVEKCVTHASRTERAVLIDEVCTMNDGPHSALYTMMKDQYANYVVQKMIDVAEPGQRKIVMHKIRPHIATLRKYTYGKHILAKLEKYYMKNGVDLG
Chain of PUM1 PUF domain R2-SWR (Q14671 828-1176 N899S/Y900W/Q903R): as the sequence (Q14671 828-1176 C1007N/R1008G/Q1011S) above, with N72S, Y73W, Q76R, N180C, G181R, S184Q counted along it
Chain of PUM1 PUF domain R7-LTV (Q14671 828-1176 S1079L/N1080T/E1083V): as the sequence (Q14671 828-1176 C1007N/R1008G/Q1011S) above, with N180C, G181R, S184Q, S252L, N253T, E256V counted along it

For “GGCUAGAACUAGUGGAUCCCCCGGCGCCCGGCGGCUCGAGCCCGGGUAAGUGUAAAUGGUCUGCAUGCCGCCGGGCGCCAUGCCUGCAGGUCGACUCUAGAAAACAUG”, the binding signal with PUM1 PUF domain R1-SRE was 4.42 log2 enrichment (interaction score); with PUM1 PUF domain R1-KRS, 2.96 log2 enrichment (interaction score); in the assay with PUM1 PUF domain R1-KCR, 2.46 log2 enrichment (interaction score).
“GGCUAGAACUAGUGGAUCCCCCGGCGCCCGGCGGCUCGAGCCCGGGUAAGUGUAAAUAGUCUGCAUGCCGCCGGGCGCCAUGCCUGCAGGUCGACUCUAGAAAACAUG”: the binding signal is 4.3 log2 enrichment (interaction score) with PUM1 PUF domain R6-RWW; 3.3 log2 enrichment (interaction score) in the assay with PUM1 PUF domain R3-LYT; 3.42 log2 enrichment (interaction score) in the assay with PUM1 PUF domain R3-LWK; 2.99 log2 enrichment (interaction score) in the assay with PUM1 PUF domain R6-FYM; 2.43 log2 enrichment (interaction score) in the assay with PUM1 PUF domain R3-MFG; 0.2 log2 enrichment (interaction score) in the assay with PUM1 PUF domain R3-YRV. The binding signal in the assay with PUM1 PUF domain R3-VRN is 3.59 log2 enrichment (interaction score).
On to “GGCUAGAACUAGUGGAUCCCCCGGCGCCCGGCGGCUCGAGCCCGGGUAAGUGUUAAUAGUCUGCAUGCCGCCGGGCGCCAUGCCUGCAGGUCGACUCUAGAAAACAUG”, for which the figures for the binding signal with PUM1 PUF domain R5-NGS and in the assay with PUM1 PUF domain R5-KAC were 4.12 log2 enrichment (interaction score) and 3.67 log2 enrichment (interaction score), respectively.
Turning to “GGCUAGAACUAGUGGAUCCCCCGGCGCCCGGCGGCUCGAGCCCGGGUAAGUGUAAACAGUCUGCAUGCCGCCGGGCGCCAUGCCUGCAGGUCGACUCUAGAAAACAUG”, the binding signal with PUM1 PUF domain R2-SWR is 4.79 log2 enrichment (interaction score).
Regarding “GGCUAGAACUAGUGGAUCCCCCGGCGCCCGGCGGCUCGAGCCCGGGUAAGCGUAAAUAGUCUGCAUGCCGCCGGGCGCCAUGCCUGCAGGUCGACUCUAGAAAACAUG”, in the assay with PUM1 PUF domain R8-QFP, the binding signal was 4.49 log2 enrichment (interaction score).
As for “GGCUAGAACUAGUGGAUCCCCCGGCGCCCGGCGGCUCGAGCCCGGGUAAGUUUAAAUAGUCUGCAUGCCGCCGGGCGCCAUGCCUGCAGGUCGACUCUAGAAAACAUG”, in the assay with PUM1 PUF domain R7-LTV, the binding signal is 4.94 log2 enrichment (interaction score).
On to “GGCUAGAACUAGUGGAUCCCCCGGCGCCCGGCGGCUCGAGCCCGGGUAAGUGUAAGUAGUCUGCAUGCCGCCGGGCGCCAUGCCUGCAGGUCGACUCUAGAAAACAUG”, for which the binding signal is 3.41 log2 enrichment (interaction score) with PUM1 PUF domain R3-LNA, 5.73 log2 enrichment (interaction score) with PUM1 PUF domain R3-MFG, 4.59 log2 enrichment (interaction score) in the assay with PUM1 PUF domain R3-YRV and 5.77 log2 enrichment (interaction score) with PUM1 PUF domain R3-FCR.
As to “GGCUAGAACUAGUGGAUCCCCCGGCGCCCGGCGGCUCGAGCCCGGGUAAGUGUAAAUCGUCUGCAUGCCGCCGGGCGCCAUGCCUGCAGGUCGACUCUAGAAAACAUG”, the binding signal is 5.16 log2 enrichment (interaction score) with PUM1 PUF domain R1-KRS and 7.51 log2 enrichment (interaction score) with PUM1 PUF domain R1-KCR.
Turning to “GGCUAGAACUAGUGGAUCCCCCGGCGCCCGGCGGCUCGAGCCCGGGUAAGUGUCAAUAGUCUGCAUGCCGCCGGGCGCCAUGCCUGCAGGUCGACUCUAGAAAACAUG”, the binding signal is 3.67 log2 enrichment (interaction score) with PUM1 PUF domain R5-RQD and 4.63 log2 enrichment (interaction score) with PUM1 PUF domain R5-KAC.
Take “GGCUAGAACUAGUGGAUCCCCCGGCGCCCGGCGGCUCGAGCCCGGGUAAGUGUAAUUAGUCUGCAUGCCGCCGGGCGCCAUGCCUGCAGGUCGACUCUAGAAAACAUG”: the binding signal in the assay with PUM1 PUF domain R3-LNA is 2.71 log2 enrichment (interaction score); in the assay with PUM1 PUF domain R3-KSS, 2.98 log2 enrichment (interaction score); with PUM1 PUF domain R3-LYT, 5.26 log2 enrichment (interaction score); with PUM1 PUF domain R3-LWK it was 5.28 log2 enrichment (interaction score); with PUM1 PUF domain R3-MFG, 4.71 log2 enrichment (interaction score); with PUM1 PUF domain R3-YRV, 0.78 log2 enrichment (interaction score). The binding signal with PUM1 PUF domain R3-FCR was 1.6 log2 enrichment (interaction score).
“GGCUAGAACUAGUGGAUCCCCCGGCGCCCGGCGGCUCGAGCCCGGGUAAGUGUAAAUUGUCUGCAUGCCGCCGGGCGCCAUGCCUGCAGGUCGACUCUAGAAAACAUG”: the binding signal is 3.48 log2 enrichment (interaction score) with PUM1 PUF domain R1-RIM, 4.93 log2 enrichment (interaction score) with PUM1 PUF domain R1-KRS and 5.43 log2 enrichment (interaction score) with PUM1 PUF domain R1-KCR.
